What all share (details): modulator concentration 10 µM
Experiment [1] relates to RAW-Dual (murine macrophage reporter line). Nature of the experiment: NF-kB reporter (SEAP) activity fold change vs agonist alone; higher = enhanced NF-kB activity. In a few lines:
(§1)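 Overnight stimulation with a PRR agonist followed pre-incubation for 1 hour at 37 °C with compound at 10 μM final. This was done in RAW-Dual murine macrophage reporter cells seeded at 50 000 per well in 384-well plates. NF-κB (SEAP, QUANTI-Blue absorbance at 620 nm) and IRF (Lucia luciferase, QUANTI-Luc luminescence) were read from the supernatant. Each reporter's fold change relative to the mean agonist-only control on the same plate was averaged over replicate plates.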

The test system is the same in experiment [2]. Nature of the experiment: IRF reporter (Lucia luciferase) activity fold change vs agonist alone; higher = enhanced IRF activity. A digest of the protocol:
as §1

For experiment [3] the test system is unchanged. Nature of the experiment: viability score (confluency relative to resting cells, overnight) (fraction); higher = more viable, active = viable (0.7 or more). In a few lines: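 RAW-Dual macrophages in 384-well plates were exposed overnight to compound at 10 μM final. Confluency was imaged with IncuCyte, and two confluency masks were generated with IncuCyte software over all imaged wells. The viability score is confluency expressed relative to resting cells. Compounds were called viable if both masks exceeded 70% of resting cells.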

Setting [4] is: agonist: CpG ODN 1826 0.5 ug/mL.

Molecules are shown by their SMILES. ± gives the standard deviation.

For `CS(=O)(=O)N1CCN(Cc2cc3nc(-c4cccc5[nH]ncc45)nc(N4CCOCC4)c3s2)CC1`, the NF-kB reporter in experiment [1] (setting [4]) worked out at 0.179 ± 0.029; in experiment [1] (agonist: LPS 0.1 ug/mL), 2.63 ± 0.34; in experiment [1] (agonist: MPLA […]) it was 2.94 ± 0.17. The IRF reporter in experiment [2] (agonist: 3'3'-cGAMP 10 ug/mL) stood at 0.151 ± 0.0092; in experiment [2] (agonist: LPS 0.1 ug/mL), 1.4 ± 0.24; in experiment [2] (agonist: MPLA […]), 1.33 ± 0.17. Also, the viability score in experiment [3] is 0.888 (active).
Consider `O=C(c1ccccc1)c1cc([N+](=O)[O-])ccc1N1CCOCC1`, for which the NF-kB reporter in experiment [1] (setting [4]) was 2.4 ± 0.19; in experiment [1] (agonist: LPS 0.1 ug/mL), 1.15 ± 0.069; in experiment [1] (agonist: MPLA […]), 1.88 ± 0.13. The IRF reporter worked out at 0.297 ± 0.03 in experiment [2] (agonist: 3'3'-cGAMP 10 ug/mL), 1.65 ± 0.12 in experiment [2] (agonist: LPS 0.1 ug/mL) and 1.48 ± 0.32 in experiment [2] (agonist: MPLA […]). For the same compound, the viability score in experiment [3] was 0.739 (active).
With `COc1ccc(C=C(NC(=O)c2ccccc2)C(=O)NCCC(=O)OCc2ccccc2)cc1`, the NF-kB reporter in experiment [1] (setting [4]) came out at 0.996 ± 0.082; in experiment [1] (agonist: LPS 0.1 ug/mL), 1.04 ± 0.096; in experiment [1] (agonist: MPLA […]), 0.875 ± 0.073. Moreover, the IRF reporter worked out at 0.841 ± 0.024 in experiment [2] (agonist: 3'3'-cGAMP 10 ug/mL), 1.4 ± 0.14 in experiment [2] (agonist: LPS 0.1 ug/mL) and 1.11 ± 0.22 in experiment [2] (agonist: MPLA […]). Also, the viability score in experiment [3] was 1.01 (active).
Regarding `Cc1ccc(-n2ncc3c(=O)n(CC=Cc4ccccc4)cnc32)cc1C`, the NF-kB reporter was found to be 0.969 ± 0.086 in experiment [1] (setting [4]), 1.1 ± 0.089 in experiment [1] (agonist: LPS 0.1 ug/mL) and 0.96 ± 0.091 in experiment [1] (agonist: MPLA […]). Also, the IRF reporter came out at 1.03 ± 0.061 in experiment [2] (agonist: 3'3'-cGAMP 10 ug/mL), 1.19 ± 0.12 in experiment [2] (agonist: LPS 0.1 ug/mL) and 1.06 ± 0.34 in experiment [2] (agonist: MPLA […]). In experiment [3], the viability score is 0.984 (active).
For `CC(C)c1ccccc1NS(=O)(=O)c1ccccc1`, the NF-kB reporter in experiment [1] (setting [4]) is 0.866 ± 0.072; in experiment [1] (agonist: LPS 0.1 ug/mL), 0.766 ± 0.039; in experiment [1] (agonist: MPLA […]), 1.05 ± 0.11. Also, the IRF reporter is 1.08 ± 0.066 in experiment [2] (agonist: 3'3'-cGAMP 10 ug/mL), 1.4 ± 0.089 in experiment [2] (agonist: LPS 0.1 ug/mL) and 1.53 ± 0.16 in experiment [2] (agonist: MPLA […]). For the same compound, the viability score in experiment [3] is 0.857 (active).
As for `O=C(CCCCCN1C(=O)c2cccc3cccc(c23)C1=O)NO`, the figures for the NF-kB reporter in experiment [1] (setting [4]), in experiment [1] (agonist: LPS 0.1 ug/mL) and in experiment [1] (agonist: MPLA […]) were 1.71 ± 0.32, 1.43 ± 0.12 and 4.2 ± 0.32, respectively. The IRF reporter was found to be 0.062 ± 0.0017 in experiment [2] (agonist: 3'3'-cGAMP 10 ug/mL), 0.581 ± 0.061 in experiment [2] (agonist: LPS 0.1 ug/mL) and 0.632 ± 0.12 in experiment [2] (agonist: MPLA […]). Further, the viability score in experiment [3] is 0.536 (inactive).
For the compound `CC(=O)Oc1c(C)cc2sc3ccccc3c(=O)c2c1C`, the NF-kB reporter in experiment [1] (setting [4]) is 1.06 ± 0.18; in experiment [1] (agonist: LPS 0.1 ug/mL), 0.87 ± 0.077; in experiment [1] (agonist: MPLA […]), 0.927 ± 0.095. The IRF reporter is 0.846 ± 0.032 in experiment [2] (agonist: 3'3'-cGAMP 10 ug/mL), 1.25 ± 0.12 in experiment [2] (agonist: LPS 0.1 ug/mL) and 1.2 ± 0.12 in experiment [2] (agonist: MPLA […]). Moreover, the viability score in experiment [3] was 0.998 (active).
Regarding `O=C(O)c1cc(O)c(O)c(O)c1`, the NF-kB reporter in experiment [1] (setting [4]) worked out at 0.306 ± 0.013; in experiment [1] (agonist: LPS 0.1 ug/mL), 0.876 ± 0.078; in experiment [1] (agonist: MPLA […]), 0.749 ± 0.062. The IRF reporter in experiment [2] (agonist: 3'3'-cGAMP 10 ug/mL) turned out to be 0.594 ± 0.03; in experiment [2] (agonist: LPS 0.1 ug/mL), 1.16 ± 0.2; in experiment [2] (agonist: MPLA […]), 0.97 ± 0.27. For the same compound, in experiment [3], the viability score is 1.02 (active).
On to `FC(F)(F)c1ccc(/C=C/c2nc(COc3ccc(CCCCn4ccnn4)cc3)co2)cc1`, for which the NF-kB reporter in experiment [1] (setting [4]) was determined as 1.26 ± 0.17; in experiment [1] (agonist: LPS 0.1 ug/mL) it was 1.71 ± 0.29; in experiment [1] (agonist: MPLA […]) it was 1.46 ± 0.09. In addition, the IRF reporter is 0.914 ± 0.028 in experiment [2] (agonist: 3'3'-cGAMP 10 ug/mL), 1.67 ± 0.14 in experiment [2] (agonist: LPS 0.1 ug/mL) and 1.77 ± 0.16 in experiment [2] (agonist: MPLA […]). Also, the viability score in experiment [3] was 0.995 (active).
In the case of `CCNC(=O)c1ccc(CN2CCc3ccccc3C2)cc1`, the values for the NF-kB reporter in experiment [1] (setting [4]), in experiment [1] (agonist: LPS 0.1 ug/mL) and in experiment [1] (agonist: MPLA […]) were 1.12 ± 0.09, 1.13 ± 0.074 and 0.958 ± 0.059, respectively. Moreover, the IRF reporter in experiment [2] (agonist: 3'3'-cGAMP 10 ug/mL) is 0.905 ± 0.039; in experiment [2] (agonist: LPS 0.1 ug/mL), 1.37 ± 0.29; in experiment [2] (agonist: MPLA […]) it was 1.04 ± 0.075. Moreover, the viability score in experiment [3] is 1.01 (active).
For `CCCCC1=NC2(CCCC2)C(=O)N1Cc1ccc(-c2ccccc2-c2nn[nH]n2)cc1`, the NF-kB reporter was found to be 1.05 ± 0.079 in experiment [1] (setting [4]), 0.951 ± 0.08 in experiment [1] (agonist: LPS 0.1 ug/mL) and 0.978 ± 0.026 in experiment [1] (agonist: MPLA […]). In addition, the IRF reporter worked out at 0.948 ± 0.052 in experiment [2] (agonist: 3'3'-cGAMP 10 ug/mL), 1.01 ± 0.15 in experiment [2] (agonist: LPS 0.1 ug/mL) and 0.945 ± 0.18 in experiment [2] (agonist: MPLA […]). Besides, the viability score in experiment [3] is 1 (active).
As to `O=S(=O)(Nc1nc2ccccc2n2nnnc12)c1ccc(F)cc1`, the NF-kB reporter was 1.01 ± 0.1 in experiment [1] (setting [4]), 1.03 ± 0.068 in experiment [1] (agonist: LPS 0.1 ug/mL) and 0.934 ± 0.067 in experiment [1] (agonist: MPLA […]). Moreover, the IRF reporter in experiment [2] (agonist: 3'3'-cGAMP 10 ug/mL) was 0.865 ± 0.021; in experiment [2] (agonist: LPS 0.1 ug/mL), 1.21 ± 0.15; in experiment [2] (agonist: MPLA […]), 0.964 ± 0.25. In experiment [3], the viability score is 1.01 (active).
As for `O=C(CCCn1c(=O)[nH]c2ccc(Br)cc2c1=O)NCC1CCCO1` (stereo unspecified), the NF-kB reporter was determined as 0.965 ± 0.081 in experiment [1] (setting [4]), 1.05 ± 0.099 in experiment [1] (agonist: LPS 0.1 ug/mL) and 0.931 ± 0.043 in experiment [1] (agonist: MPLA […]). Besides, the figures for the IRF reporter in experiment [2] (agonist: 3'3'-cGAMP 10 ug/mL), in experiment [2] (agonist: LPS 0.1 ug/mL) and in experiment [2] (agonist: MPLA […]) were 0.957 ± 0.057, 1.04 ± 0.063 and 0.94 ± 0.25, respectively. Besides, the viability score in experiment [3] was 1.02 (active).
`CC1ON(c2ccc(Cl)c(Cl)c2)C(=O)NC1=O` (stereo unspecified): the NF-kB reporter in experiment [1] (setting [4]) came out at 1.02 ± 0.13; in experiment [1] (agonist: LPS 0.1 ug/mL) it was 0.886 ± 0.065; in experiment [1] (agonist: MPLA […]), 1.06 ± 0.11. Moreover, the IRF reporter in experiment [2] (agonist: 3'3'-cGAMP 10 ug/mL) stood at 1.03 ± 0.032; in experiment [2] (agonist: LPS 0.1 ug/mL) it was 1.27 ± 0.2; in experiment [2] (agonist: MPLA […]), 1.49 ± 0.24. Also, the viability score in experiment [3] is 0.998 (active).
For the compound `Cc1cccc(C)c1OCC(C)N.Cl` (stereo unspecified), the values for the NF-kB reporter in experiment [1] (setting [4]), in experiment [1] (agonist: LPS 0.1 ug/mL) and in experiment [1] (agonist: MPLA […]) were 1.17 ± 0.25, 1.25 ± 0.23 and 0.953 ± 0.058, respectively. Further, the IRF reporter in experiment [2] (agonist: 3'3'-cGAMP 10 ug/mL) was found to be 0.89 ± 0.061; in experiment [2] (agonist: LPS 0.1 ug/mL), 1.33 ± 0.29; in experiment [2] (agonist: MPLA […]), 1.04 ± 0.13. For the same compound, the viability score in experiment [3] is 0.968 (active).
With `COc1c2occc2cc2ccc(=O)oc12`, the NF-kB reporter in experiment [1] (setting [4]) was 1.44 ± 0.21; in experiment [1] (agonist: LPS 0.1 ug/mL), 1.21 ± 0.11; in experiment [1] (agonist: MPLA […]), 0.907 ± 0.051. For the same compound, the IRF reporter was 0.91 ± 0.029 in experiment [2] (agonist: 3'3'-cGAMP 10 ug/mL), 1.3 ± 0.15 in experiment [2] (agonist: LPS 0.1 ug/mL) and 1.04 ± 0.08 in experiment [2] (agonist: MPLA […]). Moreover, the viability score in experiment [3] was 0.989 (active).
As for `COc1ccc(S(=O)(=O)NCc2cccnc2-c2cnn(C)c2)cc1Cl`, the NF-kB reporter was determined as 1.1 ± 0.055 in experiment [1] (setting [4]), 1.15 ± 0.12 in experiment [1] (agonist: LPS 0.1 ug/mL) and 1.04 ± 0.06 in experiment [1] (agonist: MPLA […]). For the same compound, the IRF reporter in experiment [2] (agonist: 3'3'-cGAMP 10 ug/mL) is 1.17 ± 0.058; in experiment [2] (agonist: LPS 0.1 ug/mL), 1.11 ± 0.072; in experiment [2] (agonist: MPLA […]), 1.04 ± 0.19. In addition, the viability score in experiment [3] is 0.999 (active).
Turning to `Brc1ccc(C(Cc2ccccc2)Nc2ccccn2)cc1` (stereo unspecified), the figures for the NF-kB reporter in experiment [1] (setting [4]), in experiment [1] (agonist: LPS 0.1 ug/mL) and in experiment [1] (agonist: MPLA […]) were 0.255 ± 0.014, 1.07 ± 0.071 and 0.929 ± 0.084, respectively. Moreover, the IRF reporter came out at 1.27 ± 0.042 in experiment [2] (agonist: 3'3'-cGAMP 10 ug/mL), 1.75 ± 0.12 in experiment [2] (agonist: LPS 0.1 ug/mL) and 1.28 ± 0.12 in experiment [2] (agonist: MPLA […]). Further, the viability score in experiment [3] was 0.959 (active).

Source of the values: the supplement of paper PMC10646978.
